From PubChem BioAssay AID504467 (National Center for Advancing Translational Sciences (NCATS), 2011)
Out of some 330,000 compounds screened, about 7,700 (2.3%) were called active. A call without a number means that no potency is given here. Inconclusive results (about 26%) are left out. The sample holds actives, similar compounds and a random draw of the others, so the mix is not that of the screen. Calls follow the shape of the dose curve; as a rule, active = well fitted inhibition curve with a large enough effect; inconclusive = small, poorly fitted or top-dose-only effect, or effect the other way; inactive = flat fitted curve, though single readings scatter.

Experiment: qHTS screen for small molecules that inhibit ELG1-dependent DNA repair in human embryonic kidney (HEK293T) cells expressing luciferase-tagged ELG1; also: nearly all actives have a fitted effect of over 55% in size
Details: HEK293T ELG1-luciferase reporter, luminescence, 16 h, DNA damage induced by 5-fluorouridine; series mostly up to 46.1 µM
How it was run: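 Overnight (16 hr) co-exposure of 2,000 cells/well to 5-fluorouridine and compound at 37 °C preceded detection. Luciferase was quantified via ONE-Glo luminescence; loss of signal denotes inhibition.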
Potency is read from the fitted curve at half-maximal effect.

| SMILES | Potency |
| --- | --- |
| COc1cc(CN2CCN(Cc3ccc(C)cc3)CC2)c([N+](=O)[O-])cc1OC | 20.6 µM (active) |
| CC(C)C[C@H]1CN=C(Nc2ccccc2)N1CC1CCCCC1 | inactive |
| CCn1c(=O)c(=O)n(CC)c2cc(S(=O)(=O)N3CCc4ccccc43)ccc21 | inactive |
| COc1ccc(N(CC(=O)NCc2ccc(F)cc2)C(=O)CCC(=O)Nc2nccs2)cc1 | inactive |
| CC(NCC(=O)Nc1cc(Cl)cc(Cl)c1)c1ccccc1 (stereo unspecified) | inactive |
| O=C(CNC(=O)C1COc2ccccc2O1)N/N=C/c1cc(Br)c(O)c(Br)c1 (stereo unspecified) | inactive |
| COc1ccc(NC(=O)c2cc([N+](=O)[O-])ccc2NC(=O)CNC2CCCCC2C)c(OC)c1 (stereo unspecified) | inactive |
| CCCCn1nc(C(=O)Nc2cccc(C(=O)NC3CC3)c2)c2ccccc2c1=O | 13 µM (active) |
| O=C(CN1C(=O)c2cccc3cccc(c23)C1=O)N1CCCCC1 | inactive |
| COc1ccc(CCC(=O)N2CCN(S(=O)(=O)c3ccc(OC)cc3)CC2)cc1 | inactive |
| Cn1c(CCN2CCCC2)nc2cc(NS(=O)(=O)c3ccccc3)ccc21 | inactive |
| Cc1ccc(CN2CC(C(=O)N3CCN(S(=O)(=O)c4ccccc4)CC3)CC2=O)cc1 (stereo unspecified) | inactive |
| Cc1nc2ccccc2c2oc(C(=O)NCCCN3CCC(C)CC3)cc12 | inactive |
| COc1ccc(CNC(=O)COC(=O)C(CCSC)N2C(=O)c3ccccc3C2=O)cc1 (stereo unspecified) | inactive |
| CC(=O)Nc1ccc(N2CCOCC2)c(C(=O)Nc2cccc(C)c2)c1 | inactive |
| COc1ccc(-c2c(C)cc3oc(=O)cc(-c4ccccc4)c3c2C)cc1F | inactive |
| c1ccc(-c2nc(NCc3ccco3)c3ccccc3n2)cc1 | inactive |
| COc1ccc(CCn2c(-c3ccco3)nc3nc4ccccc4nc32)cc1OC | 4.61 µM (active) |
| O=C(/C=C/c1cn(-c2ccccc2)nc1-c1ccc2c(c1)OCCO2)NCCCN1CCOCC1 | inactive |
| COc1ccc(C2(c3ccc(OC)cc3)NC(=O)N(CC(=O)Nc3cc(C)on3)C2=O)cc1 | inactive |
| COc1cccc(N(CC(=O)Nc2cccc(F)c2)S(C)(=O)=O)c1 | inactive |
| CCOCCCN(C)C1CCN(C(=O)c2oc3ccccc3c2NC(=O)COc2cccc(C)c2)CC1 | inactive |

| SMILES | Potency |
| --- | --- |
| CCOc1ccc(OCC)c(NC(=O)CN(C)S(=O)(=O)c2cccc3nsnc23)c1 | 16.4 µM (active) |
| Cc1ccc(NC(=O)CN(C)C(=O)c2cccc(S(=O)(=O)N3CCCC3)c2)cc1 | inactive |
| O=C(c1cn(-c2ccccc2)nc1-c1cccnc1)N1CCCCC1 | inactive |
| CC[C@]12c3[nH]c4ccc(Cl)cc4c3CCN1C(=O)[C@@H](CC(=O)NCCCOC)C[C@@H]2C(=O)N1CCN(C(=O)C2CC2)CC1 | inactive |
| CCCCc1ccc(NS(=O)(=O)c2cccc(C(=O)N3CCCN(C)CC3)c2)cc1 | inactive |
| C=CC[C@@H](CC(=O)N[C@@H](CO)Cc1ccccc1)C(=O)NCCOC(=O)[C@@H](CC=C)CC(=O)OC(C)(C)C | inactive |
| CC(OC(=O)c1ccc([N+](=O)[O-])cc1)C(=O)NCC1CCCCC1 (stereo unspecified) | inactive |
| C=CC(COCc1ccccc1)N(CC(=O)OC)S(=O)(=O)c1cc(Br)ccc1OC (stereo unspecified) | inactive |
| COc1ccccc1NC(=O)CSc1nnc(CNC(=O)c2ccccc2F)o1 | inactive |
| O=C(COC(=O)c1c2c(nc3ccccc13)CCCC2)c1ccc(Br)s1 | inactive |
| Cc1ccnc(N2CCN(C(=O)CSc3nc4ccccc4nc3N3CCCCC3)CC2)c1 | 12.6 µM (active) |
| CCCCn1c(N)c(N(CCOC)C(=O)c2oc3ccc(OC)cc3c2C)c(=O)[nH]c1=O | inactive |
| Cc1ccccc1NC(=O)CSc1nc2ccc(Nc3nc(N4CCOCC4)nc(N4CCOCC4)n3)cc2s1 | 1.3 µM (active) |
| CC(Nc1nc(C(F)(F)F)nc2ccccc12)c1cccs1 (stereo unspecified) | inactive |
| O=C(CN1C(=O)c2ccccc2S1(=O)=O)NC1CCCCC1 | inactive |
| CC(C)[C@H](NC(=O)N1CCn2c1nc1ccccc12)C(=O)NCCc1ccccc1 | inactive |
| O=C(COC(=O)CN1C(=O)C2CCCCC2C1=O)Nc1ccc(F)c(F)c1F (stereo unspecified) | inactive |
| CC(=O)N1CCCc2cc(S(=O)(=O)N3CCCC(C(=O)N4CCN(c5cccc(Cl)c5)CC4)C3)ccc21 (stereo unspecified) | 20.6 µM (active) |
| Cc1cccc(Cn2c(N3CCN(c4ccccc4)CC3)nc3c2c(=O)n(C)c(=O)n3C)c1 | inactive |
| Oc1ccc(/C=N/Nc2nc(-c3ccccc3F)nc3ccccc23)c(O)c1 | 14.6 µM (active) |
| CSc1nc(-c2ccccc2)nc(C(Cl)Cl)n1 | 20.6 µM (active) |
| CN(CCC(=O)Nc1cc(S(=O)(=O)N(C)C)ccc1Cl)CC(=O)Nc1ccc(F)cc1 | inactive |

| SMILES | Potency |
| --- | --- |
| Cc1nc(SCC(=O)NC2CCCCC2C)c(C#N)c(C)c1C (stereo unspecified) | inactive |
| CC(NC(=O)COC(=O)c1ccc2c(c1)OCO2)c1ccccc1 (stereo unspecified) | inactive |
| CCC(C)(C)n1nnnc1C(c1cccs1)N1CCN(c2nc3ccccc3s2)CC1 (stereo unspecified) | 20.6 µM (active) |
| COc1cc(CN2CCCC(C(=O)c3ccc(SC)cc3)C2)cc(Cl)c1O (stereo unspecified) | inactive |
| O=C(C(NS(=O)(=O)c1cccc2nsnc12)c1ccccc1)N1CCN(c2ccccn2)CC1 (stereo unspecified) | inactive |
| CCOC(=O)C1=CN(Cc2ccc(Br)cc2)S(=O)(=O)N(C)C1C (stereo unspecified) | inactive |
| CN(C)S(=O)(=O)c1cc(NC(=O)CN2C(=O)NC3(CCCc4ccccc43)C2=O)ccc1Cl (stereo unspecified) | 25.9 µM (active) |
| O=C(NC1CCCCC1)C1CCCN(S(=O)(=O)c2cccs2)C1 (stereo unspecified) | inactive |
| Cc1ccc(NC(=S)NCCc2ccc(Cl)cc2)c(C)c1 | inactive |
| CCn1c(NCCc2ccc(OC)c(OC)c2)nc2c1c(=O)n(C)c(=O)n2C | 11.6 µM (active) |
| O=C(NC1CCN(Cc2ccccc2)CC1)c1c(F)cccc1F | inactive |
| Cc1nnc(N/N=C/C2CC=CCC2)[nH]c1=O (stereo unspecified) | inactive |
| O=C(NCC(c1cccs1)N1CCOCC1)c1cc(Cl)ccc1[N+](=O)[O-] (stereo unspecified) | inactive |
| CCn1c2ccccc2c2cc(NC(=O)COC(=O)c3cc(S(=O)(=O)N4CCCCC4)ccc3Cl)ccc21 | inactive |
| O=C(Nc1ccc(N2CCN(C(=O)C3CC3)CC2)cc1)c1cccs1 | inactive |
| O=C(CN1C(=O)c2ccccc2S1(=O)=O)N1CCc2ccccc21 | 20.6 µM (active) |
| CCOC(=O)c1cccc(NC(=O)CCc2c(C)nc3ncnn3c2C)c1 | inactive |
| O=C(CSc1nccn1-c1cccc(F)c1)NC1CCCC1 | inactive |
| COc1ccc2[nH]c(C)c(CCN(Cc3cccs3)C(=S)Nc3ccccc3OC)c2c1 | 13 µM (active) |
| COc1ccc(CN(C)C(=O)c2cc(-c3ccc(C)cc3C)nc3ccccc23)c(OC)c1OC | 8.2 µM (active) |
| COc1ccc(S(=O)(=O)Nc2cccc3c2O[C@H](CN(C)S(=O)(=O)c2ccc(OC)cc2)[C@@H](C)CN([C@H](C)CO)C3=O)cc1 | inactive |
| CCOc1ccc(NC(=O)c2cc(C)nc3ccccc23)cc1 | inactive |

| SMILES | Potency |
| --- | --- |
| NC(=O)c1ccc(Nc2ccc3nonc3c2[N+](=O)[O-])cc1 | inactive |
| Cc1cccn2c(=O)c3cc(C(=O)NCC4CCCO4)c(=N)n(Cc4ccc(F)cc4)c3nc12 (stereo unspecified) | inactive |
| COc1ccc(CNC(=O)CN(C(=O)c2csnn2)c2cnc3ccccc3c2)cc1 | inactive |
| CCOc1cccc(NC(=O)C2CCCN(S(=O)(=O)c3ccc(OC)cc3)C2)c1 (stereo unspecified) | 23.1 µM (active) |
| CCN(C(=O)COC(=O)Cc1c(F)cccc1Cl)c1c(N)n(Cc2ccccc2)c(=O)[nH]c1=O | inactive |
| CN1CCN(CCC(=O)N/N=C/C=C2\N(C)c3ccccc3C2(C)C)CC1 | inactive |
| CC(C)CC(O)C1CCN(C(=O)CCc2nnc(-c3ccc4c(c3)OCO4)o2)CC1 (stereo unspecified) | inactive |
| COc1ccc(CCNc2nc3ccc(C)cc3n3cnnc23)cc1OC | inactive |
| COc1ccc(N(Cc2ccc(N(C)C)cc2)C(=O)c2ccc(S(C)(=O)=O)cc2)cc1 | inactive |
| Cc1ccc2nc(NC(=O)C3CCN(S(=O)(=O)c4ccc5c(c4)oc(=O)n5C)CC3)sc2c1 | 10.3 µM (active) |
| O=c1c2[nH]c3ccc(Cl)cc3c2ncn1Cc1ccccn1 | inactive |
| CCOc1ccc(C(=O)Nc2ccc(S(=O)(=O)Nc3cc(C)on3)cc2)cc1 | inactive |
| Cc1ccc(NC(=S)N(CCN2CCCCC2)Cc2ccco2)cc1C | inactive |
| NC(=O)Nc1ccc(C(=O)OCC(=O)NC2CCCc3ccccc32)cc1 (stereo unspecified) | inactive |
| CS(=O)(=O)c1ccc2nc(NC(=O)CN3CCCCCC3)sc2c1 | inactive |
| CC(Oc1ccc(Cl)cc1Cl)C(=O)/C=C/N(C)C (stereo unspecified) | inactive |
| O=C(CSc1c2c(nc3ccc(Cl)cc13)CCCC2)NCc1ccco1 | inactive |
| COc1cc(/C=C2\CCCc3c2nc2ccccc2c3C(=O)O)cc(Cl)c1O | inactive |
| Cc1nc2cc(C(F)(F)F)ccc2n1CCNc1nc(-c2cc(Cl)c(N)c(Cl)c2)cs1 | inactive |
| O=S(=O)(c1ccc(F)cc1)N1CCN=C1SCc1cccc(F)c1 | inactive |
